# The source made the active and inactive calls. Unless noted, no stated cut-off is given here; in the data, active means inhibition above about 80%; inactive means the rest.
# Tests used:
# [1] = growth inhibition, single agent or in combination, cell-based, chromothripsis tumors, cisplatin or BGB combos (AID 1671449); settings: LFS_MB_P medulloblastoma cells;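 further: cells exposed for 96 hours; 0% = vehicle DMSO and 100% = killing by high DMSO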
# [2] = growth inhibition, single agent and combos, cell-based, chromothripsis tumors, cisplatin or BGB combos (AID 1671450); settings: HDN33 neuroblastoma cells, stronger effect = higher value;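 further: cells exposed to compound for four days; 0% = vehicle DMSO and 100% = cell killing by high DMSO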
# [3] = growth inhibition, single agents and combos, ICB984, cell-based, cisplatin or BGB combos, synergistic combos for chromothripsis tumors (AID 1671451; call rule not given here;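 further: cells exposed for 96 hours before readout; 0% = vehicle DMSO and 100% = killing by high DMSO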); settings: ICB984 medulloblastoma cells, drug combinations, stronger effect = higher value
# [4] = growth inhibition, single agents and combos, LFS_MB_1R, cell-based, cisplatin or BGB combos, synergistic combos for chromothripsis tumors (AID 1671452); settings: LFS_MB_1R medulloblastoma cells, stronger effect = higher value;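 further: cells exposed for 96 hours before readout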
# [5] = growth inhibition, single agents and combos, HTB85, cell-based, BGB or cisplatin IC20 combos, synergistic combos for chromothripsis tumors (AID 1671453); settings: HTB85 osteosarcoma cells, drug combinations, stronger effect = higher value;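 further: cells exposed for 96 hours before readout; 0% = vehicle DMSO and 100% = high DMSO killing control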
# [6] = growth inhibition, single agents and combos, CRL2098, cell-based, BGB or cisplatin IC20 combos, synergistic combos for chromothripsis tumors (AID 1671454); settings: CRL2098 osteosarcoma cells, drug combinations, stronger effect = higher value;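 further: cells exposed for 96 h before readout; 0% = vehicle DMSO and 100% = killing by high DMSO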
# [7] = growth inhibition, single agents and combos, HD-MB03, cell-based, BGB or cisplatin IC20 combos, synergistic combos for chromothripsis tumors (AID 1671455; in the data active means inhibition above about 83%;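 further: 0% = vehicle DMSO and 100% = high DMSO as cytotoxic control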); settings: HD-MB03 medulloblastoma cells, stronger effect = higher value
# [8] = growth inhibition, single agents and combos, UWB1.289, cell-based, BGB or cisplatin combos, synergistic combos for chromothripsis tumors (AID 1671456); settings: UWB1.289 ovarian carcinoma cells, stronger effect = higher value;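 further: cells exposed to compound for four days; 0% = vehicle DMSO and 100% = killing by high DMSO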
# [9] = growth inhibition, single agents and combos, LFS_MB_2R, cell-based, cisplatin combos, synergistic combos for chromothripsis tumors (AID 1671457); settings: LFS_MB_2R medulloblastoma cells, stronger effect = higher value;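 further: cells exposed to compound for four days before readout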
# [10] = growth inhibition, MDA-MB-436, cell-based, BGB or cisplatin combos, synergistic combos for chromothripsis tumors (AID 1671458; call rule not given here;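 further: cells exposed for 96 hours; 0% = vehicle DMSO and 100% = killing by high DMSO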); settings: MDA-MB-436 breast carcinoma growth inhibition, drug combinations, stronger effect = higher value
# [11] = UWB1.289_BRCA1 ovarian cancer growth, cell-based, BGB or cisplatin combinations (AID 1671459); settings: UWB1.289 BRCA1 ovarian carcinoma, drug combinations, stronger effect = higher value
# [12] = drug combination toxicity in non-malignant astrocytes – cell-based, BGB or cisplatin IC20 combos, cytotoxicity control for chromothriptic childhood tumor combination screen (AID 1671460); settings: Human astrocytes, viability inhibition, drug combinations, at 0.5 µM, stronger effect = higher value;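 further: cells exposed to compounds for 96 hours before viability readout; 0% = vehicle and 100% = killing control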
# [13] = BT084 cell growth, single and combined drugs, ICGC_MB145, cisplatin and BGB IC40 combos (AID 1671461); settings: BT084 medulloblastoma cells, drug combinations, stronger effect = higher value;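 further: cells exposed to drugs for 96 hours; 0% = vehicle DMSO and 100% = high DMSO full killing control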
# [14] = RCMB18 cell growth, single agent and combined, cisplatin and BGB IC40 combos (AID 1671462); settings: RCMB18 medulloblastoma cells, stronger effect = higher value;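 further: cells exposed to compound for four days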
# [15] = CRL1545 cell growth, single agent and combined, cisplatin and BGB IC20 combos (AID 1671464); settings: CRL1545 osteosarcoma cells, stronger effect = higher value;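 further: cells exposed to compound for 96 hours before readout; 0% = vehicle DMSO and 100% = high DMSO killing control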
# [16] = at 0.5 µM, stronger effect = higher value
# [17] = measured here: combination with BGB IC20, at 0.005 µM
# [18] = measured here: combination with BGB IC40, at 0.005 µM
# [19] = measured here: combination with BGB IC40, at 0.05 µM
# [20] = measured here: combination with cisplatin, at 0.5 µM, stronger effect = higher value
# [21] = measured here: combination with cisplatin, at 5 µM, stronger effect = higher value
# [22] = measured here: with BGB IC20 combination, at 0.5 µM
# [23] = measured here: with cisplatin IC20 combination, at 0.5 µM
# [24] = measured here: 5 uM single agent, at 5 µM
# [25] = measured here: combination with cisplatin, at 0.5 µM
# [26] = measured here: combination with cisplatin, at 5 µM
# [27] = measured here: with BGB IC20, at 0.5 µM
# [28] = measured here: with BGB IC20, at 5 µM
# [29] = measured here: with cisplatin IC20, at 0.5 µM
# [30] = measured here: with cisplatin IC20, at 5 µM
# [31] = measured here: combination with BGB at IC20, at 0.5 µM
# [32] = measured here: combination with cisplatin at IC20, at 0.5 µM
# [33] = measured here: combo with BGB at IC20, at 0.5 µM
# [34] = measured here: combo with cisplatin at IC20, at 0.5 µM
# [35] = measured here: inhibition with BGB combination, at 0.05 µM
# [36] = measured here: inhibition with cisplatin combination, at 0.05 µM
# [37] = measured here: BGB combination, at 0.5 µM
# [38] = measured here: BGB combination, at 5 µM
# [39] = measured here: cisplatin combination, at 0.5 µM
# [40] = measured here: cisplatin combination, at 5 µM
# [41] = BGB combination, concentration series, at 5 µM
# [42] = cisplatin combination, concentration series, at 5 µM
# [43] = measured here: combo with BGB IC20
# [44] = measured here: combo with cisplatin IC20
# [45] = cisplatin combination, at 0.5 µM
# [46] = measured here: BGB IC40 combination 0.05 uM, at 0.05 µM
# [47] = measured here: BGB IC40 combination, at 0.05 µM
smiles,measurement,setting,value
Cn1cnc2[nH]c(=O)[nH]c(=O)c21,inhibition,[1]; [16],-31.2% (inactive)
same,inhibition,[1]; [17],-23.8%
same,inhibition,[1]; [18],-24.9%
same,inhibition,[1]; [19],-15.5%
same,inhibition,[1]; [20],-52.2%
same,inhibition,[1]; [21],-16.9%
same,inhibition,"[2]; BGB combo, at 5 µM",-14.9%
same,inhibition,[2]; at 0.5 µM,-29.3% (inactive)
same,inhibition,"[2]; cisplatin combo, at 5 µM",-9.77%
same,inhibition,[2]; [22],-37.1%
same,inhibition,[2]; [23],-7.77%
same,inhibition,"[2]; single agent, at 5 µM",-7.59%
same,inhibition,"[3]; BGB IC20 combo, at 0.005 µM",-15.3%
same,inhibition,"[3]; BGB IC40 combo, at 0.005 µM",-28.7%
same,inhibition,"[3]; BGB IC40 combo, at 0.05 µM",-16.7%
same,inhibition,[3]; at 0.5 µM,-24.9% (inactive)
same,inhibition,"[3]; cisplatin combo, at 0.05 µM",-16.7%
same,inhibition,"[3]; cisplatin combo, at 0.5 µM",-33.2%
same,inhibition,"[3]; cisplatin combo, at 5 µM",-13.6%
same,inhibition,[3]; [24],2.87%
same,inhibition,[4]; at 0.5 µM,-24.6% (inactive)
same,inhibition,[4]; [19],-0.159%
same,inhibition,[4]; [25],11.9%
same,inhibition,[4]; [26],-7.74%
same,inhibition,[5]; at 0.5 µM,-29.8% (inactive)
same,inhibition,[5]; [27],-76.7%
same,inhibition,[5]; [28],-27.8%
same,inhibition,[5]; [29],0.051%
same,inhibition,[5]; [30],18.6%
same,inhibition,"[5]; single agent, at 5 µM",-24.4%
same,inhibition,[6]; at 0.5 µM,-69.2% (inactive)
same,inhibition,[6]; [31],-77.5%
same,inhibition,[6]; [32],-102%
same,inhibition,[7]; at 0.5 µM,-10.2% (inactive)
same,inhibition,[7]; [33],-8.65%
same,inhibition,[7]; [34],-11.2%
same,inhibition,[8]; at 0.5 µM,-8.42% (inactive)
same,inhibition,[8]; [35],-20.6%
same,inhibition,[8]; [36],-21.4%
same,inhibition,[9]; at 0.5 µM,-6.27% (inactive)
same,inhibition,[9]; [25],-10.9%
same,inhibition,[9]; [26],-15.8%
same,inhibition,[10]; at 0.5 µM,-15.1% (inactive)
same,inhibition,[10]; [37],-7.33%
same,inhibition,[10]; [38],-1.97%
same,inhibition,[10]; [39],-35.1%
same,inhibition,[10]; [40],-7.26%
same,inhibition,[11]; [41],-2.15%
same,inhibition,[11]; at 0.5 µM,-8.08% (inactive)
same,inhibition,[11]; [42],4.95%
same,inhibition,[12],14% (inactive)
same,inhibition,[12]; [43],17.9%
same,inhibition,[12]; [44],4.38%
same,inhibition,[13]; at 0.5 µM,-17.3% (inactive)
same,inhibition,[13]; [45],-7.22%
same,inhibition,"[13]; cisplatin combination, at 5 µM",-68.1%
same,inhibition,[13]; [46],-20.6%
same,inhibition,"[13]; single agent, at 5 µM",-30.4%
same,inhibition,[14]; at 0.5 µM,-15.8% (inactive)
same,inhibition,"[14]; cisplatin combo, at 5 µM",-20.1%
same,inhibition,[14]; [47],-17.4%
same,inhibition,[14]; [25],-33.2%
same,inhibition,"[14]; single agent, at 5 µM",-24.4%
same,inhibition,[15]; at 0.5 µM,-15.4% (inactive)
same,inhibition,[15]; [22],4.76%
same,inhibition,[15]; [23],-25.6%
same,inhibition,"[15]; single agent, at 0.05 µM",-33.9%
same,inhibition,"[15]; single agent, at 5 µM",-5.96%
C[C@@H]1O[C@@H](O[C@@H]2[C@@H](O)[C@H](OCCc3ccc(O)c(O)c3)O[C@H](CO)[C@H]2OC(=O)C=Cc2ccc(O)c(O)c2)[C@H](O)[C@H](O)[C@H]1O,inhibition,[1]; [16],-19.7% (inactive)
same,inhibition,[1]; [17],-7.94%
same,inhibition,[1]; [18],-47.4%
same,inhibition,[1]; [19],-17.9%
same,inhibition,[1]; [20],-14.4%
same,inhibition,[1]; [21],-15.6%
same,inhibition,"[2]; BGB combo, at 5 µM",-0.831%
same,inhibition,[2]; at 0.5 µM,5.6% (inactive)
same,inhibition,"[2]; cisplatin combo, at 5 µM",41%
same,inhibition,[2]; [22],2.02%
same,inhibition,[2]; [23],15.9%
same,inhibition,"[2]; single agent, at 5 µM",21.8%
same,inhibition,"[3]; BGB IC20 combo, at 0.005 µM",-21.2%
same,inhibition,"[3]; BGB IC40 combo, at 0.005 µM",-5.21%
same,inhibition,"[3]; BGB IC40 combo, at 0.05 µM",-11.9%
same,inhibition,[3]; at 0.5 µM,-18.6% (inactive)
same,inhibition,"[3]; cisplatin combo, at 0.05 µM",-17.7%
same,inhibition,"[3]; cisplatin combo, at 0.5 µM",-31.1%
same,inhibition,"[3]; cisplatin combo, at 5 µM",-7.59%
same,inhibition,[3]; [24],-11%
same,inhibition,[4]; at 0.5 µM,-31.7% (inactive)
same,inhibition,[4]; [19],-26.1%
same,inhibition,[4]; [25],-49.4%
same,inhibition,[4]; [26],-50.3%
same,inhibition,[5]; at 0.5 µM,-2.22% (inactive)
same,inhibition,[5]; [27],11%
same,inhibition,[5]; [28],-2.54%
same,inhibition,[5]; [29],-24.2%
same,inhibition,[5]; [30],13.7%
same,inhibition,"[5]; single agent, at 5 µM",14.4%
same,inhibition,[6]; at 0.5 µM,-20.3% (inactive)
same,inhibition,[6]; [31],-22.9%
same,inhibition,[6]; [32],-10.2%
same,inhibition,[7]; at 0.5 µM,-12.4% (inactive)
same,inhibition,[7]; [33],-18%
same,inhibition,[7]; [34],-15.8%
same,inhibition,[8]; at 0.5 µM,2.22% (inactive)
same,inhibition,[8]; [35],-13.4%
same,inhibition,[8]; [36],-3.75%
same,inhibition,[9]; at 0.5 µM,-23.2% (inactive)
same,inhibition,[9]; [25],-31.6%
same,inhibition,[9]; [26],-36.7%
same,inhibition,[10]; at 0.5 µM,-13.3% (inactive)
same,inhibition,[10]; [37],-5.37%
same,inhibition,[10]; [38],-8.31%
same,inhibition,[10]; [39],-39.6%
same,inhibition,[10]; [40],-30.4%
same,inhibition,[11]; [41],-4.79%
same,inhibition,[11]; at 0.5 µM,2.12% (inactive)
same,inhibition,[11]; [42],23.8%
same,inhibition,[12],3.51% (inactive)
same,inhibition,[12]; [43],-0.074%
same,inhibition,[12]; [44],5.26%
same,inhibition,[13]; at 0.5 µM,-15.3% (inactive)
same,inhibition,[13]; [45],-21.1%
same,inhibition,"[13]; cisplatin combination, at 5 µM",-157%
same,inhibition,[13]; [46],-26.5%
same,inhibition,"[13]; single agent, at 5 µM",-19.8%
same,inhibition,[14]; at 0.5 µM,-0.47% (inactive)
same,inhibition,"[14]; cisplatin combo, at 5 µM",8.1%
same,inhibition,[14]; [47],-349%
same,inhibition,[14]; [25],-0.428%
same,inhibition,"[14]; single agent, at 5 µM",-0.98%
same,inhibition,[15]; at 0.5 µM,3.16% (inactive)
same,inhibition,[15]; [22],-11.9%
same,inhibition,[15]; [23],9.28%
same,inhibition,"[15]; single agent, at 0.05 µM",-3.32%
same,inhibition,"[15]; single agent, at 5 µM",19.3%
